# Assay outcomes from PubChem.
# Most compounds without a hit are left out; they make up all but 27% or so of the library.
# CYP2C9 inhib – blocks human cytochrome P450 2C9 | inhibition, % at 5 µM | CYP2C9 Supersomes, luciferin-H conversion, luminescence | P11712 | hit rate 20% among 96,000;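 active means blocking of liver enzyme CYP2C9 beyond about 50% at 5 µM, limit read from the data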
# sEH inh – inhibitors of human soluble epoxide hydrolase; inhibition, % at 2 µM; AID 707; P34913; recombinant human sEH enzymatic activity assay; hit rate 0.34% among 91,000; in the data active means inhibition above about 80%
# sEH activator – soluble epoxide hydrolase (human) activation | purified human sEH enzymatic activity, activator screen | activation, % at 2 µM | hit rate 0.04% among 91,000; in the data active means activation above about 37%
# CYP2C9 act – CYP2C9 (human) activation; recombinant CYP2C9, luciferin-H conversion, luminescence; hits give high values; factor 1 = untreated enzyme, 0 = blocked; P11712; activation factor at 5 µM; hit rate 1.4% among 96,000; AID 1024;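 active means activation factor of 2 or more for CYP2C9 at a 5 µM dose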
# CYP2C19 activ – cytochrome P450 2C19 (human) activation. P33261. recombinant CYP2C19, luciferin-H EGE luminescence; hits give high values; 0 = fully inhibited enzyme, 1 = untreated enzyme. activation factor at 5 µM. 96,000 tested, under 10 active. AID 1025;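 active means activation factor of at least 2 at 5 µM in the primary screen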
# Target sequence (P33261 whole entry, looked up): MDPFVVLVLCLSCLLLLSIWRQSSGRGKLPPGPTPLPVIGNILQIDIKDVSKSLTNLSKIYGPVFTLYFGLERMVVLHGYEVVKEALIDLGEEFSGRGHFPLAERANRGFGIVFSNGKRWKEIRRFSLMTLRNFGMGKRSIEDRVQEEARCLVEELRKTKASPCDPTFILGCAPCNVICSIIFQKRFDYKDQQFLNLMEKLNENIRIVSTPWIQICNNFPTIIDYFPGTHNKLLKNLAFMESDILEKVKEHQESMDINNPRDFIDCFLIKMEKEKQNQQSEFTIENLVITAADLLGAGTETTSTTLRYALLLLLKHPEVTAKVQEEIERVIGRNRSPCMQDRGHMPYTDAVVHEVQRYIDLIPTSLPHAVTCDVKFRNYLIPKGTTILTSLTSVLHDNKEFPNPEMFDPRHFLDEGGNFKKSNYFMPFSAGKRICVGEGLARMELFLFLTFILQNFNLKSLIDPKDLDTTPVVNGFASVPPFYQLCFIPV
# CYP2C19 inhib – inhibitors of human CYP2C19 | P33261 | CYP2C19 Supersomes, luciferin-H EGE luminescence, 30 min | inhibition, % at 5 µM | hit rate 21% among 96,000 | AID 778;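 active means CYP2C19 inhibition above a set limit at 5 µM in the primary screen, cut at about 50% in these data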
# A number is an active result; - = inactive; . = not tested or not shown.
SMILES,CYP2C9 inhib,sEH inh,sEH activator,CYP2C9 act,CYP2C19 activ,CYP2C19 inhib
COCCCNC(=O)C1CC(=O)N(C2CCCC2)C1 (stereo not drawn),-,-,-,-,-,-
N#Cc1nc(COc2ccccc2)oc1N1CCN(c2cccc(Cl)c2)CC1,79.7,-,-,-,-,-
O=C(Nc1cccc(F)c1)NC1(C(=O)N2CCN3CCCC3C2)CCCCC1 (stereo not drawn),.,-,-,.,.,.
Cc1ccc(N2C(=O)c3ccccc3C2O)nc1 (stereo not drawn),-,.,.,-,-,79
COc1ccc(S(=O)(=O)N(C)CC(=O)O)c2ccccc12,-,-,-,-,-,-
COc1ccc(S(=O)(=O)NCc2ccc3c(c2)cc(C)n3C)cc1,-,-,-,-,-,75.8
C/C(N)=C(/C#N)C(=O)COC(=O)c1cc(C)n(-c2ccc(F)cc2)c1C,-,-,-,-,-,59
O=S(=O)(c1ccccc1)c1cccc(S(=O)(=O)N2CCCCC2)c1,-,.,.,-,-,87.3
CC1C(c2ccccc2)N(C)C(c2ccccc2)CC1(O)c1ccccc1 (stereo not drawn),-,-,-,-,-,65
O=C(Nc1nc2n(n1)C(c1ccccc1)C=C(c1ccccc1)N2)c1ccco1 (stereo not drawn),72.9,.,.,-,-,-
c1ccc(CNn2nnnc2-c2ccccc2)cc1,-,-,-,-,-,68
COc1ccccc1OCCCCCc1c(C)n[nH]c1C,-,-,-,-,-,54
Cc1ccc(-c2nc(NC(=O)c3nn(C)cc3[N+](=O)[O-])sc2C)cc1C,53.6,-,-,-,-,-
Cc1ccc(C(=O)Oc2oc(-c3ccco3)nc2C=Nc2ccccc2)cc1,-,-,-,-,-,-
COc1nc(C#N)nc(N(C)C)n1,-,.,.,-,-,-
Cc1oc2c(C)c(O)ccc2c(=O)c1-c1ccc2ccccc2n1,-,-,-,-,-,-
C#CCn1c(S(=O)(=O)Cc2ccc(OC)cc2)nc(-c2ccccc2)c1-c1ccccc1,82,-,-,-,-,64
CCCCNC(=O)N(O)C1N(CCCC)C(=O)N(CC(=O)OC)C1(C)C (stereo not drawn),.,-,-,.,.,.
COC(=O)c1cc(Br)c(=O)n(-c2cccc(F)c2)c1,-,-,-,-,-,52
CCOC(=O)C1=C(c2ccccc2)NC(SCC(=O)Nc2cccc(C)c2)=C(C#N)C1c1ccco1 (stereo not drawn),92,-,-,-,-,60
CCOc1ccc(N2C(=O)CC(N3CC(C)OC(C)C3)C2=O)cc1 (stereo not drawn),-,.,.,-,-,-
Cc1ccc2[nH]c3c(=O)n(CCc4cnc[nH]4)cnc3c2c1,96.8,-,-,-,-,98.6
N#Cc1ccc(CN2CCN(C(=O)c3ccccc3)CC2)c(Cl)c1,-,.,.,-,-,74.2
Cc1onc(-c2ccccc2)c1C(=O)N1CCCSC1=Nc1ccccc1,61.3,-,-,-,-,98.5
CC(=O)N1c2ccccc2C(=O)C1N1CCCCC1 (stereo not drawn),-,.,.,-,-,-
SMILES,CYP2C9 inhib,sEH inh,sEH activator,CYP2C9 act,CYP2C19 activ,CYP2C19 inhib
Cc1nnc(NC(=O)CSc2nccn2C)s1,.,-,-,.,.,.
O=C(Cn1nc(-c2ccccc2)c2ccccc2c1=O)Nc1cccnc1,72,-,-,-,-,-
CCOC(=O)c1[nH]c(C)c(C(=O)C(C)C)c1C,-,-,-,-,-,50.9
CCOC(=O)c1c(C)nc2sc(C(N)=O)c(N)c2c1-c1ccc(OC)cc1,-,-,-,-,-,-
CCOc1ccc(NC(=O)CN2CCN(CC(=O)Nc3ccc4c(c3)OCCO4)CC2)cc1,-,.,.,-,-,-
CCC(=O)Nc1ccc(N2CCCCC2)c(C(=O)Nc2ccccc2C)c1,-,-,-,-,-,53
O=C(O)c1cc2c([nH]c1=O)CCCC2,-,-,-,-,-,-
Cc1c(C(=O)N2CCN(Cc3ccccc3)CC2)sc2ncnc(N3CCOCC3)c12,-,.,.,-,-,55
Cc1cccc(OCC(=O)N/N=C\c2cc3c(cc2[N+](=O)[O-])OCO3)c1C,-,-,-,-,-,-
Cc1ccc(OCC(O)CNS(=O)(=O)c2ccccc2C(=O)N2CCCCC2)cc1 (stereo not drawn),-,-,-,-,-,-
COc1cc(Cl)c(C)cc1NC(=O)COC(=O)c1cnc(C)cn1,-,-,-,-,-,57
CCOc1cc(N2CCOCC2)c(OCC)cc1NC(=O)Cc1cccc2ccccc12,-,-,-,-,-,54.6
COc1ccccc1NC(=O)N1c2ccc(F)cc2CCC1C (stereo not drawn),-,-,-,-,-,-
COc1ccc(CC(=O)Nc2ccc3c(c2)CCC3)cc1OC,-,-,-,-,-,81
O=C(N/N=C\c1ccc(F)cc1)c1csnn1,-,-,-,-,-,-
Cc1ccc(-c2nc3cnccn3c2Nc2ccc3c(c2)OCO3)cc1,86,-,-,-,-,78
CCOc1ccccc1N(CC(=O)NC1CCCCC1)S(C)(=O)=O,-,.,.,-,-,-
CC(C)(Oc1ccc(Cl)cc1)C(=O)Nc1ccncc1,97.1,.,.,-,-,99.9
Cc1nn(-c2ccccc2)c2sc(C(=O)N(CC(=O)NC3CCCC3)Cc3ccco3)cc12,70,-,-,-,-,72
Cc1ccc(C(c2nnnn2Cc2ccccc2)N2CCN(Cc3ccccc3)CC2)cc1 (stereo not drawn),.,-,-,.,.,.
COCCCN1C(=O)c2ccc(C(=O)Nc3ccccc3OC)cc2C1=O,-,-,-,2,-,-
CCOc1ccc2nc(SCc3ccccc3C#N)sc2c1,-,-,-,2.5,-,51
CC(C)CNC(=S)NC1CCCC1,-,-,-,-,-,-
CSc1nc2ccccc2n1CC(=O)Nc1c(C)cccc1C,.,-,-,.,.,.
Cc1cc(C)c(O)c(-c2cc(C(=O)NCc3ccccc3)[nH]n2)c1,-,-,-,-,-,-
CCN(CC)S(=O)(=O)c1ccc(-c2nnc3sc4cccc(C)c4n23)cc1,78,-,-,-,-,72
COc1cccc(N2CCN(C(=O)c3ccc(=O)oc3)CC2C)c1 (stereo not drawn),-,-,-,-,-,-
CC(C)CC(=O)Nc1ccc(C(=O)Cn2nc(C(=O)O)c3ccccc3c2=O)cc1,-,-,-,-,-,-
Cc1cc(C)cc(NC(=O)C2CCCN(S(=O)(=O)c3cnc[nH]3)C2)c1 (stereo not drawn),92.9,-,-,-,-,80.9
